From PubChem BioAssay AID1159580 (chemical genetic matrix, 2015)
Values joined by “and” are separate entries in the source; they are usually repeats but may differ in a detail not shown here. Equal values may be shown once. Hit rate of the full screen: of about 5,500 compounds, about 2,000 (36%) were called active. Roughly 18% stayed inconclusive and do not appear here. No stated cut-off is given here; in the data, active means normalized growth mostly below about 0.91 (no sharp cut-off); inconclusive means no clear call, values can overlap the other calls; inactive means mostly above about 0.92. This is one part of the list. Where a SMILES comes first, the peptide text is derived from it. Bridges are numbered along the chain shown (N, C = ends). [ ]: non-standard residue; d: D form. The star is where a group is joined. ξ: configuration not given here. ξDab(CH2SO3H) = NC(CCNCS(=O)(=O)O)C(=O)O; Heptanoyl(6-Me) = CC(C)CCCCC(=O)*; Dab = NCC[CH](N)C(=O)O

Assay: chemical genetic growth profiling, strain panel (AID 1159580);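 further: tested at 20 µM; growth read once vehicle control cultures reached saturation at 30 °C; 1 = growth at the plate median or of vehicle wells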
Details: S. cerevisiae deletion strains, growth OD

Measured: normalized growth

CCC(C)C1NC(=O)C(CCNCS(=O)(=O)O)NC(=O)C(NC(=O)C(CCNCS(=O)(=O)O)NC(=O)C(NC(=O)C(CCNCS(=O)(=O)O)NC(=O)CCCCC(C)C)C(C)O)CCNC(=O)C(C(C)O)NC(=O)C(CCNCS(=O)(=O)O)NC(=O)C(CCNCS(=O)(=O)O)NC(=O)C(C(C)CC)NC1=O (stereo unspecified) ({Heptanoyl(6-Me)}-[ξDab(CH2SO3H)]T[ξDab(CH2SO3H)][Dab][ξDab(CH2SO3H)]II[ξDab(CH2SO3H)][ξDab(CH2SO3H)]T; lactam 4-C; configuration not given here)
inactive: locus YAL013W, strain DEP1, stronger effect = lower value 1 | locus YAL021C, strain ccr4, stronger effect = lower value 0.93 | locus YAL026C, strain drs2, stronger effect = lower value 0.989 | locus YAL030W, strain snc1, stronger effect = lower value 0.99 | locus YBL061C, strain skt5, stronger effect = lower value 0.981 | locus YBR009C, strain hhf1, stronger effect = lower value 0.971 | locus YBR021W, strain FUR4, stronger effect = lower value 1.02 | locus YBR023C, strain chs3, stronger effect = lower value 0.985 | locus YBR171W, strain sec66, stronger effect = lower value 0.995 | locus YBR229C, strain ROT2, stronger effect = lower value 0.987 | locus YBR231C, strain swc5, stronger effect = lower value 1 | locus YBR279W, strain paf1, stronger effect = lower value 1 | locus YCL011C, strain gbp2, stronger effect = lower value 0.996 | locus YCL016C, strain dcc1, stronger effect = lower value 0.994 | locus YCL029C, strain bik1, stronger effect = lower value 0.955 | locus YCL061C, strain MRC1, stronger effect = lower value 0.996 | locus YCL069W, strain vba3, stronger effect = lower value 0.978 | locus YCR088W, strain abp1, stronger effect = lower value 0.976 | locus YDL005C, strain med2, stronger effect = lower value 1.01 | locus YDL035C, strain GPR1, stronger effect = lower value 0.989 | locus YDL040C, strain nat1, stronger effect = lower value 0.972 | locus YDL074C, strain BRE1, stronger effect = lower value 1 | locus YDL101C, strain DUN1, stronger effect = lower value 0.992 | locus YDL134C, strain PPH21, stronger effect = lower value 0.993 | locus YDL185W, strain tfp1, stronger effect = lower value 0.935 | locus YDL192W, strain arf1, stronger effect = lower value 0.965 | locus YDR001C, strain nth1, stronger effect = lower value 0.992 | locus YDR069C, strain doa4, stronger effect = lower value 0.961 | locus YDR101C, strain arx1, stronger effect = lower value 0.983 | locus YDR137W, strain rgp1, stronger effect = lower value 1.03 | locus YDR150W, strain NUM1, stronger effect = lower value 0.97 | locus YDR159W, strain sac3, stronger effect = lower value 0.95 | locus YDR162C, strain NBP2, stronger effect = lower value 0.98 | locus YDR195W, strain ref2 0.946 | locus YDR297W, strain sur2, stronger effect = lower value 0.998 | locus YDR318W, strain mcm21, stronger effect = lower value 0.956 | locus YDR334W, strain swr1, stronger effect = lower value 0.959 | locus YDR335W, strain msn5, stronger effect = lower value 0.984 | locus YDR388W, stronger effect = lower value 0.972 | locus YDR392W, strain spt3, stronger effect = lower value 1.02 | locus YDR502C, strain sam2, stronger effect = lower value 0.976 | locus YEL003W, strain gim4, stronger effect = lower value 0.996 | locus YEL037C, strain rad23, stronger effect = lower value 0.969 | locus YEL061C, strain CIN8 (second series), stronger effect = lower value 0.978 | locus YEL061C, strain CIN8, stronger effect = lower value 0.982 | locus YER015W, strain faa2, stronger effect = lower value 0.996 | locus YER016W, strain bim1, stronger effect = lower value 0.997 | locus YER110C, stronger effect = lower value 0.98 | locus YER111C, strain swi4, stronger effect = lower value 1 | locus YER155C, strain BEM2 (second series), stronger effect = lower value 1.01 | locus YER155C, strain BEM2, stronger effect = lower value 0.984 | locus YER167W, strain BCK2, stronger effect = lower value 0.964 | locus YFR010W, strain ubp6, stronger effect = lower value 0.979 | locus YGL078C, strain dbp3, stronger effect = lower value 0.968 | locus YGL086W, strain mad1, stronger effect = lower value 0.972 | locus YGL167C, strain pmr1, stronger effect = lower value 0.967 | locus YGL173C, strain kem1, stronger effect = lower value 0.984 | locus YGL227W, strain vid30, stronger effect = lower value 0.988 | locus YGL240W, strain doc1, stronger effect = lower value 1 | locus YGL248W, strain PDE1, stronger effect = lower value 0.988 | locus YGL253W, strain hxk2, stronger effect = lower value 0.993 | locus YGR078C, strain PAC10, stronger effect = lower value 0.999 | locus YGR135W, strain pre9, stronger effect = lower value 0.988 | locus YGR229C, strain SMI1, stronger effect = lower value 1.01 | locus YGR252W, strain gcn5, stronger effect = lower value 1.1 | locus YHR013C, strain ard1, stronger effect = lower value 0.978 | locus YHR027C, strain rpn1, stronger effect = lower value 1 | locus YHR030C, strain SLT2, stronger effect = lower value 0.98 and 1.01 | locus YHR079C, strain IRE1 (second series), stronger effect = lower value 0.966 | locus YHR079C, strain IRE1, stronger effect = lower value 0.971 | locus YHR094C, strain hxt1, stronger effect = lower value 0.952 | locus YHR129C, strain ARP1, stronger effect = lower value 0.98 | locus YHR142W, strain chs7, stronger effect = lower value 0.982 | locus YHR200W, strain rpn10, stronger effect = lower value 0.951 | locus YIL066C, strain RNR3, stronger effect = lower value 0.977 | locus YIL073C, strain SPO22, stronger effect = lower value 0.975 | locus YIL125W, strain kgd1, stronger effect = lower value 0.969 | locus YIR030C, strain dcg1, stronger effect = lower value 0.967 | locus YJL092W, strain hpr5, stronger effect = lower value 0.987 | locus YJL095W, strain BCK1 (second series), stronger effect = lower value 0.987 | locus YJL095W, strain BCK1, stronger effect = lower value 0.974 and 0.981 | locus YJL115W, strain asf1, stronger effect = lower value 0.975 | locus YJL129C, strain trk1, stronger effect = lower value 1.08 | locus YJL134W, strain LCB3, stronger effect = lower value 0.976 | locus YJL154C, strain vps35, stronger effect = lower value 0.98 | locus YJL164C, strain tpk1, stronger effect = lower value 0.994 | locus YJL166W, strain qcr8, stronger effect = lower value 0.986 | locus YJL168C, strain set2, stronger effect = lower value 0.966 | locus YJL187C, strain SWE1 (second series), stronger effect = lower value 0.978 | locus YJR043C, strain POL32, stronger effect = lower value 1 | locus YJR066W, strain TOR1, stronger effect = lower value 0.97
